# Reference: the supplement of paper PMC13380429
# Where a name gives a salt, the structure may show the parent alone.
# Tested on: Vero E6 infected with SARS-CoV-2
# Assay: morphology score (similarity to uninfected cells); higher = more like uninfected cells
# Conditions: 24 h
row,SMILES,morphology score
1,O=C(O)C1CSCN1 (centres undefined) [timonacic] (10 µM),-0.0905
2,CCCCC#Cc1nc(NC)c2ncn([C@@H]3O[C@H](CO)[C@@H](O)[C@H]3O)c2n1 (10 µM),0.143
3,CNC(=O)c1c(C)oc2cc(Oc3ncnc4cc(OC)c(OC)cc34)ccc12 [fruquintinib] (10 µM),0.0139
4,Cc1c(N(C)CS(=O)(=O)O)c(=O)n(-c2ccccc2)n1C [metamizole] (10 µM),0.141
5,CC(O)(P(=O)(O)O)P(=O)(O)O [etidronic-acid] (10 µM),0.115
6,CCc1cc2c(s1)-n1c(C)nnc1CN=C2c1ccccc1Cl [etizolam] (10 µM),-0.0349
7,CCCc1nc2c(C)cc(-c3nc4ccccc4n3C)cc2n1Cc1ccc(-c2ccccc2C(=O)O)cc1 [telmisartan] (10 µM),0.215
8,O=C1NN(C(=O)Nc2ccc(Br)cc2)[C@@H](c2ccccc2)[C@@H]1c1ccccc1 (10 µM),-0.176
9,CS(=O)(=O)c1ccc([C@@H](O)[C@@H](CF)NC(=O)C(Cl)Cl)cc1 [florfenicol] (10 µM),-0.00265

# Tested on: Vero E6 infected with SARS-CoV-2
# Assay: SARS-CoV-2 infection rate relative to infected DMSO; higher = more infection, active = 60 or less
# Conditions: 24 h
row,SMILES,SARS-CoV-2 infection rate
1,O=C(c1ccccc1)C(O)c1ccccc1 (centres undefined) [benzoin] (10 µM),101% (inactive)
2,CCOC(=O)c1ccc(OCCC2CCN(c3ccc(C)nn3)CC2)cc1 [pirodavir] (10 µM),104% (inactive)
3,CC(CC(C(N)=O)(c1ccccc1)c1ccccc1)N(C)C (centres undefined) [aminopentamide] (10 µM),104% (inactive)
4,CCCn1c(=O)c2[nH]cnc2n(-c2ccc(Cl)cc2)c1=O [arofylline] (10 µM),108% (inactive)
5,Cc1ccc2c(c1)C1(CCN(CCc3nc(-c4ccccc4)oc3C)CC1)OC(=O)N2 (0.833333 µM),104% (inactive)
6,CO[C@@]1(NC(=O)C2SC(=C(C(N)=O)C(=O)O)S2)C(=O)N2C(C(=O)O)=C(CSc3nnnn3C)CS[C@@H]21 (some centres undefined) [cefotetan] (10 µM),98% (inactive)
7,C[S+]([O-])c1ccc(-c2nc(-c3ccc(F)cc3)c(-c3ccncc3)[nH]2)cc1 (centres undefined) (10 µM),95% (inactive)
8,c1ccc2sc(SN3CCOCC3)nc2c1 [N-oxydiethylenebenzothiazole-2-sulfenamide] (10 µM),104% (inactive)
9,Oc1ccc2c3c1O[C@H]1c4[nH]c5ccccc5c4C[C@@]4(O)[C@@H](C2)N(CC2CC2)CC[C@]314 [naltrindole] (10 µM),106% (inactive)
10,COCC[n+]1c2c(n(Cc3cnccn3)c1C)C(=O)c1ccccc1C2=O (0.833333 µM),108% (inactive)
11,C[C@H](N)Cc1c[nH]cn1 [alpha-methylhistamine-dihydrobromide-(S)-(+)] (10 µM),99% (inactive)
12,OC[C@H]1O[C@@H](c2ccc(F)c(Cc3cc4ccccc4s3)c2)[C@H](O)[C@@H](O)[C@@H]1O [ipragliflozin-L-proline] (10 µM),110% (inactive)
13,CC(C)(O)c1coc(S(=O)(=O)NC(=O)Nc2c3c(cc4c2CCC4)CCC3)c1 (10 µM),93.5% (inactive)
14,COc1cc(C(=O)N2CCC(N3CCN(C)CC3)CC2)ccc1Nc1ncc2c(n1)N(C)c1ccccc1C(=O)N2C (0.833333 µM),100% (inactive)
15,Cc1cncc(CN2CCC(=C3c4ccc(Cl)cc4CCc4cccnc43)CC2)c1 [rupatadine] (10 µM),108% (inactive)
16,CC(=O)OC[C@H](N)C(=O)O [O-acetyl-L-serine] (10 µM),88% (inactive)
17,O=C(C=Cc1ccccc1)NC(NC(=S)Nc1ccc(Cl)cc1)C(Cl)(Cl)Cl (centres undefined) (10 µM),106% (inactive)
18,CN(C)CCc1c[nH]c2ccc(Cn3cncn3)cc12 [rizatriptan] (10 µM),114% (inactive)
19,CNC(=O)[C@H](Cc1c[nH]c2ccccc12)NC(=O)[C@@H](CC(=O)NO)CC(C)C [ilomastat] (10 µM),114% (inactive)
20,Cn1c(C#N)ccc1-c1ccc2c(c1)C(C)(C)OC(=S)N2 [tanaproget] (10 µM),102% (inactive)

row,SMILES,SARS-CoV-2 infection rate
1,NS(=O)(=O)c1ccc(-n2nc(C(F)(F)F)cc2-c2ccc(Cl)cc2)cc1 (10 µM),106% (inactive)
2,O=C(OC(C(F)(F)F)C(F)(F)F)N1CCC(C(O)(c2ccc3c(c2)OCO3)c2ccc3c(c2)OCO3)CC1 (10 µM),93.5% (inactive)
3,C=CCCCCCCCCC(=O)[O][Zn][O]C(=O)CCCCCCCCC=C [zinc-undecylenate] (10 µM),110% (inactive)
4,Cn1cc(-c2ccc3c(c2)CCN3C(=O)Cc2cccc(C(F)(F)F)c2)c2c(N)ncnc21 (0.833333 µM),92% (inactive)
5,CC[C@H](CC[C@@H](C)[C@H]1CC[C@H]2[C@@H]3CC=C4C[C@@H](O[C@@H]5O[C@H](CO)[C@@H](O)[C@H](O)[C@H]5O)CC[C@]4(C)[C@H]3CC[C@]12C)C(C)C [daucosterol] (10 µM),102% (inactive)
6,C[C@H]1CO[C@@H]2Cn3cc(C(=O)NCc4ccc(F)cc4F)c(=O)c(O)c3C(=O)N12 (10 µM),108% (inactive)
7,Nc1ncc2c(n1)CC(c1ccco1)CC2=O (centres undefined) (10 µM),99% (inactive)
8,CO[C@H]1C[C@@H]2CC[C@@H](C)[C@@](O)(O2)C(=O)C(=O)N2CCCC[C@H]2C(=O)O[C@H]([C@H](C)C[C@@H]2CC[C@@H](O)[C@H](OC)C2)CC(=O)[C@H](C)/C=C(\C)[C@@H](O)[C@@H](OC)C(=O)[C@H](C)C[C@H](C)/C=C/C=C/C=C/1C [sirolimus] (10 µM),104% (inactive)
9,CCC(c1ccccc1)c1c(O)c2ccccc2oc1=O (centres undefined) [phenprocoumon] (10 µM),102% (inactive)
10,N[C@@H](CSCCCO)C(=O)O [fudosteine] (10 µM),104% (inactive)
11,CSc1ccc2c(c1)N(CCC1CCCCN1C)c1ccccc1S2 (centres undefined) [thioridazine] (0.833333 µM),109% (inactive)
12,O=C(O)C1CSCN1 (centres undefined) [timonacic] (10 µM),110% (inactive)
13,CCCCC#Cc1nc(NC)c2ncn([C@@H]3O[C@H](CO)[C@@H](O)[C@H]3O)c2n1 (10 µM),96% (inactive)
14,CNC(=O)c1c(C)oc2cc(Oc3ncnc4cc(OC)c(OC)cc34)ccc12 [fruquintinib] (10 µM),110% (inactive)
15,Cc1c(N(C)CS(=O)(=O)O)c(=O)n(-c2ccccc2)n1C [metamizole] (10 µM),93.5% (inactive)
16,CC(O)(P(=O)(O)O)P(=O)(O)O [etidronic-acid] (10 µM),103% (inactive)
17,CCc1cc2c(s1)-n1c(C)nnc1CN=C2c1ccccc1Cl [etizolam] (10 µM),103% (inactive)
18,CCCc1nc2c(C)cc(-c3nc4ccccc4n3C)cc2n1Cc1ccc(-c2ccccc2C(=O)O)cc1 [telmisartan] (10 µM),100% (inactive)
19,O=C1NN(C(=O)Nc2ccc(Br)cc2)[C@@H](c2ccccc2)[C@@H]1c1ccccc1 (10 µM),108% (inactive)
20,CS(=O)(=O)c1ccc([C@@H](O)[C@@H](CF)NC(=O)C(Cl)Cl)cc1 [florfenicol] (10 µM),96.5% (inactive)
